Results reported in PubChem BioAssay.
Active and inactive are the calls of the source.

Columns and labels:
Albumin (Bos taurus) = Albumin (Bos taurus) (UniProt P02769); experiment: compounds binding labelled BSA control protein – biochemical, small-molecule microarray, Alexa647 label, 635/667 nm fluorescence, artefact control for SMM control protein annotation, profiling panel (AID 1118); details: BSA-A647 binding, fluorescence 635 nm, higher = more signal;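 also: score merges 667 nm emission intensity and signal-to-noise per printed compound spot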
Albumin (Bos taurus), sequence (P02769 whole entry, looked up): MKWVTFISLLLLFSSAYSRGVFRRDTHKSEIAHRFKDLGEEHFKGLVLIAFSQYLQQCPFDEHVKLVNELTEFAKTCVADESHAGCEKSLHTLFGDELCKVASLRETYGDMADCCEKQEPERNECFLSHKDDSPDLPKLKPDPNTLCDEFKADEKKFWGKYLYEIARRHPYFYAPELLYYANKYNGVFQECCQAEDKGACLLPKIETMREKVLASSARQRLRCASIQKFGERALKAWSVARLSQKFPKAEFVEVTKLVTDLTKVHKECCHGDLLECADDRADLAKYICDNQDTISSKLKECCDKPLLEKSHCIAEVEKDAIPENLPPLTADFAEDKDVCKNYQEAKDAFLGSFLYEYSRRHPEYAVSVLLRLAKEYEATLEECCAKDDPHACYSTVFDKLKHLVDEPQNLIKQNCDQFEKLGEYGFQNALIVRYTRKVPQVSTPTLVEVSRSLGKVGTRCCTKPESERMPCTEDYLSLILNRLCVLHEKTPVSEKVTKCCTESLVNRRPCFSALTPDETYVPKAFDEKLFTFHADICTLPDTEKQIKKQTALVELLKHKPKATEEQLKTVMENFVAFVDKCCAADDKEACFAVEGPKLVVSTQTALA

[1] = probe aXIP binding to arrayed compounds – biochemical, NeuroSMM set, 635/667 nm fluorescence, primary screen (AID 1119); details: small-molecule microarray, higher = more signal, called active from +8 up or from −8 down;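 also: probe is the protein aXip251-270 applied at 1 µg/mL to compound-printed slides; binding of probe to printed compounds measured as 667 nm fluorescence plus signal to noise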
[2] = probe aNOTCH3 binding on compound microarray – biochemical, small-molecule microarray, 635/667 nm fluorescence, primary screen (AID 1120); details: higher = more signal;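 also: probe is a biotin-tagged antibody raised against NOTCH3 rather than NOTCH3 protein; score merges spot fluorescence near 667 nm with spot signal to noise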
[3] = probe aNOTCH2 binding on compound microarray – biochemical, small-molecule microarray, 635/667 nm fluorescence, primary screen (AID 1121); details: higher = more signal;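 also: score merges feature fluorescence read at 667 nm with its signal to noise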
[4] = target: Carbonic anhydrase 2 (Homo sapiens) (UniProt P00918); experiment: compounds binding carbonic anhydrase 2 – biochemical, small-molecule microarray, Alexa647-labelled CAII, profiling panel (AID 1122); details: CAII-A647 binding fluorescence, higher = more signal
[5] = COS7 lysate on small-molecule microarray, probe aHis, 635 nm (AID 1123); details: COS7 cell lysate, fluorescence, higher = more signal;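 also: z-score combines 667nm fluorescence intensity with signal-to-noise per printed compound spot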
[6] = probe aLAP1 signal on lysate-treated microarray – cell lysate, small-molecule microarray, COS7 lysate, primary screen (AID 1124); details: probe aLAP1, fluorescence, higher = more signal;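 also: lysate comes from COS7 cells expressing LAP1 and is applied at 0.3 µg/mL; score merges spot fluorescence near 667 nm with signal-to-noise over triplicate slides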
Sam68 (KHDRBS1) = experiment: compounds binding KHDRBS1 protein – biochemical, small-molecule microarray, 635 nm fluorescence, primary screen (AID 1125); details: higher = more signal;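 also: score merges 667 nm channel intensity with signal to noise over triplicate slides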
[7] = tested on: Chordin-like protein 2 (CHRDL2); experiment: compounds binding chordin-like 2 – biochemical, small-molecule microarray, 635 nm fluorescence, primary screen (AID 1126); details: fluorescence 635 nm, higher = more signal;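 also: printed compound slides probed with Chrdl2 protein at 4 µg/mL for 1 h at 4 C; score merges 667 nm emission intensity with signal to noise over three replicate slides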
[8] = target: Concanavalin-A (Canavalia ensiformis) (UniProt P02866); experiment: compounds binding concanavalin A lectin – biochemical, small-molecule microarray, Alexa647 label, 635 nm, artefact control for SMM control protein annotation, primary screen (AID 1127); details: ConA-A647 binding fluorescence, higher = more signal;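 also: z combines 667 nm emission intensity with signal-to-noise across three replicate slides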
Concanavalin-A (Canavalia ensiformis), sequence (P02866 whole entry, looked up): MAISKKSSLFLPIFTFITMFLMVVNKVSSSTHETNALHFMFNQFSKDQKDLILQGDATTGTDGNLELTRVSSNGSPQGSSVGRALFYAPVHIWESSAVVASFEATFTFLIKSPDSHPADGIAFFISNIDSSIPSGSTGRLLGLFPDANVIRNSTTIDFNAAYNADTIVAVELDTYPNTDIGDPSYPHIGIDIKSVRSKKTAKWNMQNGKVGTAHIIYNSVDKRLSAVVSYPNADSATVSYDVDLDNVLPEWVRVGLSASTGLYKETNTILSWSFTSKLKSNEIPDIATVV

[9] = compounds binding Alexa647 anti-His antibody – biochemical, small-molecule microarray, 635 nm fluorescence, artefact control for SMM control protein annotation, primary screen (AID 1128); details: higher = more signal;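 also: score merges feature fluorescence with signal-to-noise for each printed compound spot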
[10] = tested on: Human papillomavirus type 1a E7 protein (residues 1-88); experiment: HPV1a E7 small-molecule binders, primary screen, biochemical, small-molecule microarray, residues 1-88, 635 nm (AID 1129); details: small-molecule microarray binding, fluorescence 635 nm; higher = more signal
[11] = target: Focal adhesion kinase 1 (Homo sapiens) (UniProt Q05397); experiment: PTK2 protein binding on printed compound slides – biochemical, small-molecule microarray, 635/667 nm fluorescence, BSA, DTT, primary screen (AID 1130); details: 635 nm fluorescence, higher = more signal;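 also: composite of spot emission at 667 nm and signal to noise over triplicate slides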
Focal adhesion kinase 1 (Homo sapiens), sequence (Q05397 whole entry, looked up): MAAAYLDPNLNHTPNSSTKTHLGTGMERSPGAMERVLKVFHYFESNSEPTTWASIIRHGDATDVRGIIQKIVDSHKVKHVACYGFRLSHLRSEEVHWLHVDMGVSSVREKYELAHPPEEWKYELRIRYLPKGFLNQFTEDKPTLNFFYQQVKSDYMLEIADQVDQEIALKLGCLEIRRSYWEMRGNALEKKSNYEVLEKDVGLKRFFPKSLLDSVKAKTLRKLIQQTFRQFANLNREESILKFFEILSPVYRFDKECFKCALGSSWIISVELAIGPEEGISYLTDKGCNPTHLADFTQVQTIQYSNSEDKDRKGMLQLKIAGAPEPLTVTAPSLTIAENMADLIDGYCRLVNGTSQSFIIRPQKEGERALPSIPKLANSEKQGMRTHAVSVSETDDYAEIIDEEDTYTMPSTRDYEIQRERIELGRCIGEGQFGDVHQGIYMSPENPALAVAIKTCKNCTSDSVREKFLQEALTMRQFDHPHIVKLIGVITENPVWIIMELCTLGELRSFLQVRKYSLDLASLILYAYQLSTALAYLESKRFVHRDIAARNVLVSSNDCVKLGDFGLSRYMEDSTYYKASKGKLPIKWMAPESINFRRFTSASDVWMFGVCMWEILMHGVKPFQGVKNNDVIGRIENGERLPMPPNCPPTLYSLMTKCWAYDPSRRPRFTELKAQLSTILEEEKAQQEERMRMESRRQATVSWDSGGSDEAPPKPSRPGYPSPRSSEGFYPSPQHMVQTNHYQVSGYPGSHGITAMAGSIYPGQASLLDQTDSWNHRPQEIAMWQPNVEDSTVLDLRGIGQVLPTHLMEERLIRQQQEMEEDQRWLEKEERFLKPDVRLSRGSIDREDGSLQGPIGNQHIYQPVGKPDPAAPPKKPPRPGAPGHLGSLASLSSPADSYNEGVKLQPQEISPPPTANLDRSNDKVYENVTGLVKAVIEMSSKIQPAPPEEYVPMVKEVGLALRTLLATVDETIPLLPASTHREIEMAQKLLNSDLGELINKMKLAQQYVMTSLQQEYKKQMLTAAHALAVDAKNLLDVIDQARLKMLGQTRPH

[12] = tested on: Fibrinogen (Alexa647-labelled); experiment: Alexa647-fibrinogen binding to printed small molecules – biochemical, small-molecule microarray, 635/667 nm fluorescence, artefact control for SMM control-protein annotation, profiling panel (AID 1131); details: fibrinogen-A647 binding fluorescence, higher = more signal;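 also: z-score merges 667 nm fluorescence with per-spot signal-to-noise over triplicate slides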
[13] = target: Follistatin (Homo sapiens) (UniProt P19883); experiment: FST protein binding to printed compounds – biochemical, small-molecule microarray, 635/667 nm fluorescence, primary screen (AID 1132); details: 635 nm fluorescence, higher = more signal
Follistatin (Homo sapiens), sequence (P19883 whole entry, looked up): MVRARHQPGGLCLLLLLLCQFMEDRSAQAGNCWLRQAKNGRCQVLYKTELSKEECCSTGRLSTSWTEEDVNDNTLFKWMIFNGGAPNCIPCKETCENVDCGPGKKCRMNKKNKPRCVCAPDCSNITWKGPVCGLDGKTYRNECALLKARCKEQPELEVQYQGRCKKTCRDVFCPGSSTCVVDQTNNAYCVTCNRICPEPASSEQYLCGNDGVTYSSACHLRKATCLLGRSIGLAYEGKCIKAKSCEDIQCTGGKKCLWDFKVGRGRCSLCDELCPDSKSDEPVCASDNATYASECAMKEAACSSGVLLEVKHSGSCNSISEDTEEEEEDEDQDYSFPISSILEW

[14] = target: Fibroblast growth factor 2 (Homo sapiens) (UniProt P09038); experiment: basic fibroblast growth factor binding to printed compounds – biochemical, small-molecule microarray, 635/667 nm fluorescence, primary screen (AID 1133); details: FGF2, fluorescence 635/667, higher = more signal
Fibroblast growth factor 2 (Homo sapiens), sequence (P09038 whole entry, looked up): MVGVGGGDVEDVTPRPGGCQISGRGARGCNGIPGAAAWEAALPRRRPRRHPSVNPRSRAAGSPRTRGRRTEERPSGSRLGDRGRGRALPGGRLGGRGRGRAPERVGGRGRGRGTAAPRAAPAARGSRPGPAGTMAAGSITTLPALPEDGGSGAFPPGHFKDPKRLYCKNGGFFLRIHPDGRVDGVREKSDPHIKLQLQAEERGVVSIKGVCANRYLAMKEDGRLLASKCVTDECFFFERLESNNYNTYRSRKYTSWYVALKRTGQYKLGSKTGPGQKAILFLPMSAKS

[15] = JC-1 mitochondrial potential readout, lung cancer cells – cell-based, A549, JC-1 fluorescence, basal, 24 h, 100 nL, profiling panel (AID 1138); details: higher = more signal;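 also: A549 lung adenocarcinoma cells under basal conditions with no added stimulus; test concentration not given here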
Lefty1 = Lefty1 protein binding to printed compounds – biochemical, small-molecule microarray, 635/667 nm fluorescence, primary screen (AID 1139); details: fluorescence 635/667, higher = more signal
[16] = tested on: wheat germ agglutinin (Triticum aestivum), Alexa647-labelled; experiment: Alexa647-WGA lectin binding to printed small molecules – biochemical, small-molecule microarray, 635/667 nm fluorescence, artefact control for SMM control-protein annotation, profiling panel (AID 1140); details: WGA-A647 binding, 635 nm fluorescence, higher = more signal;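 also: score merges 667 nm feature emission with signal to noise over triplicate slides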
[17] = target: Luciferin 4-monooxygenase (Photinus pyralis) (UniProt P08659); experiment: inhibition of purified Photinus pyralis luciferase – biochemical, luminescence, purified enzyme, 2006 set, primary screen (AID 1141); details: purified firefly luciferase, SteadyGlo luminescence, 30 min; higher = more signal, called active from +8 up or from −8 down;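 also: cell-free assay with purified firefly luciferase at 100 ng per well in PBS; test concentration not given here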
Luciferin 4-monooxygenase (Photinus pyralis), sequence (P08659 whole entry, looked up): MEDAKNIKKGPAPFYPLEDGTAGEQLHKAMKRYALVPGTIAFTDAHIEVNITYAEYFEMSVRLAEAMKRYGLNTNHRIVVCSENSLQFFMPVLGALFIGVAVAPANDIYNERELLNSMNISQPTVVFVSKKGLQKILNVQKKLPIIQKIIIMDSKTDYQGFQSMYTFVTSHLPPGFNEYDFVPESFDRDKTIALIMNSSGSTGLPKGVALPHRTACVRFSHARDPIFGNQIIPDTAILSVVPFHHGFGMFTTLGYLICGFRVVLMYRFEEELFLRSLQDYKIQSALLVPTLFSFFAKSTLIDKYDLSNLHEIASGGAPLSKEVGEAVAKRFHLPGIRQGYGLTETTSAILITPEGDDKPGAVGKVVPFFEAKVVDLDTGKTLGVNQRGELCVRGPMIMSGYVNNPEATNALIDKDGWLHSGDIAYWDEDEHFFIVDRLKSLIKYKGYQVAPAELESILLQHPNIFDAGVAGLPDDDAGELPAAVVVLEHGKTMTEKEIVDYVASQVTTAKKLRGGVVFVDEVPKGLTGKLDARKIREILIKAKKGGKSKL

Structure (SMILES)	composite z-score (Albumin (Bos taurus))	composite Z-score [1]	composite z-score [2]	composite z-score [3]	composite z-score [4]	composite z-score [5]	composite z-score [6]	composite z-score (Sam68 (KHDRBS1))	composite z-score [7]	composite z-score [8]	composite z-score [9]	composite z-score [10]	composite z-score [11]	composite z-score [12]	composite z-score [13]	composite z-score [14]	z-score [15]	composite z-score (Lefty1)	composite z-score [16]	z-score [17]
CCOC(=O)[C@H](CC(C)C)NC(=O)CCC1CC(OC(=O)NCc2ccc3c(c2)OCO3)CC2(CCCC(COC(=O)NCCc3ccc(Cl)cc3)O2)O1 (stereo not given in full)	0.619	-0.232 (inactive)	0.0116	-0.159	0.232	0.817	0.127	1.11	0.359	-0.0326	0.141	0.653	0.0146	-0.092	0.62	0.671	0.387	1.14	0.669	0.621 (inactive)
CCCNC(=O)OC[C@H]1O[C@H](CCON=C[C@@H](C)[C@H](OCc2ccccc2)C(C)C)C=C[C@@H]1Oc1ccc(OC)cc1	-0.655	-0.288 (inactive)	-0.0308	-0.149	-0.473	0.775	-0.394	-1.04	0.379	-0.501	3.25	-0.603	-0.072	-0.101	-0.134	-0.0238	1.63	0.401	-0.199	-1.46 (inactive)
CC(=O)OC[C@H]1O[C@H](C#CCC2CCCCC2)C=C[C@@H]1OC(C)=O	0.718	-0.106 (inactive)	-0.154	-0.0632	0.494	0.853	0.53	0.953	0.32	1.04	0.502	0.916	-0.146	0.672	0.675	0.339	0.587	0.513	0.371	-2.68 (inactive)
COc1ccc(O[C@H]2C=C[C@@H](c3ccccc3)O[C@@H]2CON=C(C)CCN2CCCc3nc(C)c(C)cc32)cc1	0.118	0.528 (inactive)	0.0225	-0.048	0.437	0.896	0.271	1.05	0.369	0.946	1.5	0.957	0.0143	0.328	0.651	0.529	1.16	0.408	0.584	0.715 (inactive)
CCOC(=O)[C@H](Cc1ccccc1)NC(=O)CCC1CC(OC(=O)NCCc2ccc(F)cc2)CC2(CCCC(COC(=O)NCc3cccc(C(F)(F)F)c3)O2)O1 (stereo not given in full)	0.825	1.43 (inactive)	0.148	-0.192	0.499	2.08	0.137	1.3	0.285	1.06	0.554	1.16	0.31	0.943	0.787	0.696	0.578	1.64	0.502	0.871 (inactive)
CC(C)=NO[C@@H](C)c1cn([C@H](CO)Cc2ccccc2)nn1	0.015	0.374 (inactive)	0.145	-0.0375	0.138	0.398	0.224	0.863	0.655	0.65	0.554	0.598	-0.17	0.17	0.238	0.239	-0.0312	0.542	0.237	-2 (inactive)
CC(=O)OC[C@H]1O[C@H](CC=NOC[C@@H](O)COCc2ccco2)C=C[C@@H]1OC(C)=O	0.037	0.328 (inactive)	0.282	-0.0022	-0.287	-0.37	-0.14	0.586	1.46	-0.389	0.526	-0.193	0.0925	-0.629	1.38	1.54	0.548	1.52	-0.327	0.642 (inactive)
CO[C@H]1COC(=O)CCC[C@H](C)[C@H](OC)COC(=O)CC=C[C@@H]1C	-0.235	-0.348 (inactive)	-0.189	-0.118	-0.515	-1.17	-0.219	-0.219	1.15	-0.362	1.03	-0.676	-0.0022	-1.52	1.1	1.13	-0.904	0.987	-0.0108	-0.981 (inactive)
C=C(C)C(=O)OC[C@H]1CN2[C@@H](CC[C@@H](C)[C@@H]2c2ccc(Br)cc2)C(=O)O1	-0.625	0.27 (inactive)	-0.0362	-0.104	0.079	0.379	0.318	0.428	0.698	-0.426	2.44	0.0456	-0.174	-0.613	0.489	0.108	0.47	0.264	-0.034	-2.88 (inactive)
CCOC(=O)CCN1C(=O)[C@H]2[C@H]3[C@H](O)[C@H](O)CC(=NO[C@@H]4O[C@H](CO)[C@@H](O)[C@H](O)[C@H]4O)[C@H]3CC[C@H]2C1=O	0.0221	-0.048 (inactive)	-0.15	-0.113	0.197	0.174	-0.0363	0.201	0.52	0.487	0.919	0.544	0.068	0.551	0.0489	0.599	-0.658	0.49	-0.104	0.493 (inactive)
O=C1[C@H]2[C@H]3[C@H](O)[C@H](O)CC(=NOCc4ccccc4)[C@@H]3CC[C@H]2C(=O)N1c1cccc(Oc2ccccc2)c1	0.446	0.0894 (inactive)	-0.119	-0.147	0.146	0.536	0.397	1.32	0.0204	0.335	0.695	0.452	0.0881	0.96	0.248	0.184	0.578	0.687	0.315	0.245 (inactive)
